Screening results (PubChem BioAssay)
RE007 growth inh = less growth of the S. pombe RE007 Vpr strain | S. pombe RE007 Vpr strain, BacTiter-Glo ATP luminescence, 24 h | Potency, µM (top dose mostly 92.2 µM), without a hit: top-dose activity change, negative = less growth, actives largely listed as inhibitors | 0.21% of 360,000 active | AID 651644; active = well fitted falling curve with a large enough effect; inconclusive = small, poorly fitted or top-dose-only effect; inactive = no such curve, though single readings can be large or run the other way; also: nearly all actives have a fitted effect of over 50% in size
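Fission yeast strain RE007, carrying one chromosomally integrated HIV-1 vpr copy, was seeded at OD 0.01 in PMG+AL medium with 23 nL pinned compound. After 24 h at 30 °C and 99% humidity, viability was read by BacTiter-Glo luminescence.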
Sm TGR inh = blocks Schistosoma mansoni thioredoxin glutathione reductase; purified TGR, DTNB reduction, TNB absorbance 405 nm; 3% of 360,000 active; Potency, µM (highest dose often 114 µM), for the others: at the highest dose activity change, negative = inhibition, actives largely listed as inhibitors; Q962Y6; also: nearly all actives have a fitted effect of over 60% in size
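Kinetic colorimetric format: TGR-catalysed, NADPH-driven DTNB reduction monitored via TNB absorbance. Enzyme dispensed at 20 nM; compound exposure 15 min at room temperature before reaction start.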
LmPK inh = inhibitors of Leishmania mexicana pyruvate kinase. Q27686. purified LmPK, Kinase-Glo ATP luminescence, 1 h. Potency, µM (highest dose often 57.5 µM), inactives show top-dose activity change, negative = inhibition, hits mostly inhibitors. 0.37% of 290,000 active. AID 1721
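0.1 nM LmPK, 0.5 mM PEP, 0.1 mM ADP; 50 mM imidazole pH 7.2, 7 mM MgCl2, 50 mM KCl; 1 h RT. Kinase-Glo luminescence readout, normalized to no-enzyme (full inhibition) and uninhibited wells.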
FBPA Giardia inh = inhibitors of Giardia lamblia fructose-1,6-bisphosphate aldolase; A8B2U2; purified Giardia FBPA; Potency, µM (top dose mostly 59.6 µM), for inactives: at the top dose activity, negative = inhibition, actives largely listed as inhibitors; 0.71% of 290,000 active; AID 2451; also: nearly all actives have a fitted effect of over 55% in size
Target sequence (A8B2U2 whole entry, looked up): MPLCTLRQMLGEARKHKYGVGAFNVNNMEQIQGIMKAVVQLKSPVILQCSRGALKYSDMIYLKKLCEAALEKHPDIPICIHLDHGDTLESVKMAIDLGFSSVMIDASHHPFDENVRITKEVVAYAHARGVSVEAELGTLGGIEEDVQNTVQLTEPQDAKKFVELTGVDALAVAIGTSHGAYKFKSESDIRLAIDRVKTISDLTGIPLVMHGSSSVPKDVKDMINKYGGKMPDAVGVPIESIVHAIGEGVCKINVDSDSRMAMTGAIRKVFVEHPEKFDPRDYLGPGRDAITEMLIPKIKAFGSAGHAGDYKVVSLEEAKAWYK
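Giardia FBPA (40 nM reagent) was preincubated 10 min at RT with compound (up to 57.5 uM final), then substrate plus GAPDH/TPI/NAD/arsenate coupling system with diaphorase/resazurin was added; resorufin fluorescence (525/598 nm) was read after 20 min.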
TbPYK inhibitor = inhibitors of Trypanosoma brucei pyruvate kinase; AID 624173; Q57TT1; Potency, µM (series often up to 76.8 µM), without a hit: top-dose activity, negative = inhibition, most hits filed as inhibitors; TbPYK enzyme, Kinase-Glo Plus ATP luminescence, 45 min; 0.12% of 410,000 active; also: nearly all actives have a fitted effect of over 50% in size
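Enzyme and substrate buffer are dispensed first and compound is pin-transferred. ADP at 130 uM final then starts the reaction, which runs 45 min at room temperature. Detection reagent is added for 10 min before luminescence is imaged.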
An asterisk follows results filed as active; ? = inconclusive; . = no result shown; [ ] = another dose, or the depositor's remark. Shown are actives, neighbours in structure and some others; about 3.3% of the full set was active somewhere. Unless noted, calls follow the shape of the dose curve; as a rule, active = well fitted curve in the direction sought with a large enough effect; inconclusive = small, poorly fitted or top-dose-only effect, or another doubt; inactive = no such curve, though single readings can be large; an effect the other way counts as inactive or inconclusive. % is scaled to controls: 0 for no effect and ±100 for the full control effect; potency is read from the fitted curve at half-maximal effect.

SMILES	RE007 growth inh	Sm TGR inh	LmPK inh	FBPA Giardia inh	TbPYK inhibitor
CN1CCN(C2=C(Cl)C(=O)N(C3CCCCC3)C2=O)CC1	-3.4%	-19.5%	-2.2%	-7.6%	-19.6%
COc1ccc(N2CCN(C(CNC(=O)c3ccc(C)cc3)c3ccc4c(c3)OCO4)CC2)cc1 (stereo unspecified)	.	4.8%	.	.	-7.5%
c1ccc(-c2ccccn2)nc1	18.0%[18.4 µM]	13.0%	1.0%	?	-1.4%
O=C(O)c1ccc(-n2c(-c3ccccc3)n[nH]c2=S)cc1	15.1%	-17.4%	-27.2%	-21.7%	?
COc1ccc(/C=C(/NC(=O)c2ccccc2)C(=O)NC2CCS(=O)(=O)C2)cc1 (stereo unspecified)	3.0%	-4.9%	-0.8%	-6.7%	-17.4%
Cc1ccc(NCc2ccc(O)c3ncccc23)cc1C	-26.8%	-1.7%	-18.4%	-5.6%	-5.7%
CCOC(=O)CN1C(=O)C(=O)N(Cc2c(C)cc(C)cc2C)C1=O	6.4%	-13.9%	-1.1%	7.3%	0.7%
Cc1c(OCC(=O)NCCCN2CCOCC2)ccc2c1oc(=O)c1ccccc12	-5.5%	-0.3%	-12.8%	.	1.8%
O=C1CCCc2c1cc(C(=O)Nc1ccc(Br)cn1)c(=O)n2-c1ccccc1	-6.1%	17.8µM*	?	?	?
N#Cc1nc(COc2cccc(Cl)c2)oc1NCCN1CCOCC1	-8.6%	35.5µM*	6.7%	0.0%	0.8%
Oc1c(N=Nc2ccccn2)ccc2ccccc12	17.8µM*	-3.9%	12.6µM*	-14.8%	?
Cc1[nH]nc2c1C(c1ccc(-c3ccccc3C#N)o1)C(C#N)=C(N)O2 (stereo unspecified)	-5.5%	12.6µM*	-2.2%	?	10.2%
COc1ccc(C(C)=O)cc1COC(=O)CNC(=O)c1cc(C)cc(C)c1	-2.3%	31.6µM*	5.0%	4.7%	4.6%
Clc1ccc(C=NN2CCCCCC2)cc1Cl	-10.0%	.	.	.	-3.0%
Cc1ccc(N2C(=O)C3C4C=CC(CNC(=S)N5CCN(c6cccc(C)c6)C(C)C5)(O4)C3C2=O)cc1 (stereo unspecified)	2µM*	3.16µM*	-2.1%	2.3%	-14.6%
Cc1cc(C)nc(NS(=O)(=O)c2ccc(NC(=O)C(C)Oc3ccccc3F)cc2)n1 (stereo unspecified)	0.1%	5.5%	4.3%	-12.9%	-21.8%
COc1cccc(-c2nc(CS(=O)CC(=O)N3CCC4(CC3)OCCO4)c(C)o2)c1 (stereo unspecified)	1.4%	5.01µM*	0.0%	.	-6.8%
O=C(O)c1nn(-c2ccccc2-c2n[nH]c(=O)[nH]c2=O)c(=O)[nH]c1=O	.	11.2µM*	5.7%	?	.
COC(=O)c1sc(NC(=O)/C=C/c2ccc(C)o2)nc1C	-24.7%	44.7µM*	-2.4%	-0.5%	43.1%
Cc1cc2c(c(SCC(=O)NCc3ccc(Cl)cc3)n1)C(=O)OC2	10.4%	10.4%	-3.8%	1.8%	1.1%
O=C(Nc1ccc(S(=O)(=O)N2CCOCC2)cc1)c1ccc([N+](=O)[O-])o1	?	28.2µM*	-0.7%	-19.6%	-2.5%
Cc1c(Cl)sn(-c2ccc(Cl)cc2)c1=O	1µM*	3.55µM*	1.3%	-28.6%	4.47µM*
Cc1cc2oc(C(=O)NC3CCS(=O)(=O)C3)cc(=O)c2cc1C (stereo unspecified)	16.1%	-11.3%	1.4%	5.0%	-7.9%
CC(=O)OCC1=C(C(=O)O)N2C(=O)C(NC(=O)CC(C)c3ccccc3)C2SC1 (stereo unspecified)	-10.6%	28.2µM*	.	.	1.4%
O=c1c(-c2ccc(F)cc2)[n+]([O-])c2ccccc2n1OCc1ccccn1	-14.7%	.	3.2%	3.7%	?
Cc1[nH]n(-c2ccccc2)c(=O)c1C=NCC1CCCO1 (stereo unspecified)	-3.1%	2.1%	-1.9%	2.6%	-0.6%
COc1ccc(C(=O)c2coc3c2C(=O)C(=O)c2ccccc2-3)cc1	39.8µM*	-24.6%	5.4%	7.06µM*	-3.2%
C/C(=N\Nc1ccc(C)c(Cl)c1)c1cccnc1	1.8%	14.1µM*	-4.9%	-10.7%	-1.0%
Cc1ccc2c(CN3CCCCC3CCO)cc(=O)oc2c1 (stereo unspecified)	18.0%	25.1µM*	1.7%	-18.8%	-9.1%
CCCOc1ccc(C2c3c(oc4ccc(F)cc4c3=O)C(=O)N2CCc2ccc(OC)cc2)cc1 (stereo unspecified)	.	9.7%	.	.	1.3%
